Source: PubChem (several laboratories)
Compounds with a hit are over-represented: about 3% of the library has one in this group of screens.
MITF act – activators of MITF-driven TRPM1 promoter activity in SK-MEL-5 cells | SK-MEL-5 TRPM1-promoter luciferase, 24 h; % of positive control, neutral wells = 0 | activation, % at 12.5 µM | hit rate 0.75% among 300,000 | AID 588334;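 active = mean activation of at least 80% with every replicate also reaching 80%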;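 also: 0% = neutral control wells and 100% = parthenolide positive control wells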
TWEAK Fn14 block – blocks TWEAK-Fn14 interaction in a reporter cell assay. TWEAK-stimulated Fn14 reporter cells, luciferase luminescence, 8 h. hit rate 2% among 360,000. inhibition, % at 10 µM; in the data active = inhibition above about 50%
LMP1 NFkB inh – inhibitors of Epstein-Barr LMP1-induced NF-kappaB reporter; LMP1-induced NF-kappaB luciferase reporter cells, luminescence; inhibition, % at 12.5 µM; hit rate 0.69% among 350,000; in the data active = inhibition above about 41%;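 also: 0% = neutral control wells and 100% = reference inhibitor control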
LGR2 inh – blocks bursicon-induced cAMP signaling via Drosophila LGR2; AID 720647; hit rate 0.35% among 380,000; inhibition, % at 9.99 µM; HEK293 LGR2, CRE-luciferase, bursicon-stimulated, 4 h;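 active = drop in luminescence signal, shown as inhibition above about 50% in the replicate tests, limit read from the data, passing the limit was not always enough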;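 also: agonist challenge used bursicon conditioned medium at about half maximal strength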
TRPM1 prom inh – reduces MITF-dependent TRPM1 promoter luciferase signal; SK-MEL-5 TRPM1 promoter luciferase, 24 h; inhibition, % at 12.5 µM; hit rate 0.83% among 330,000;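 active = mean inhibition across replicates of 60% or more, whatever share of single replicates reaches that level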
TROY signal inh – inhibitors of TROY-dependent NF-kB signaling | Q293 LMP1-TROYcd NF-kB luciferase reporter, 4 h | AID 1347056 | hit rate 0.98% among 360,000 | inhibition, % at 10 µM;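 active = compounds whose plate-normalised and pattern-corrected inhibition of the luciferase reporter signal at the single screening dose is 50% or more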
* marks the source's active call; other numbers are inactive results; · = no result given.

SMILES | MITF act | TWEAK Fn14 block | LMP1 NFkB inh | LGR2 inh | TRPM1 prom inh | TROY signal inh
C#CCn1c(=NC(=O)c2ccc(S(=O)(=O)N3CCc4ccccc4C3)cc2)sc2cc(S(N)(=O)=O)ccc21 | -90 | 10 | 12 | · | 90* | 7
CCc1ccc(-c2nc(CSCC(=O)NCc3ccco3)c(C)o2)cc1 | -30 | 65* | 19 | 1 | 36 | 45
Cc1noc(C)c1NC(=O)Nc1ccc2c(c1)C(=O)N([C@H](C)CO)C[C@@H](C)[C@H](CN(C)C(=O)Nc1ccc(C(F)(F)F)cc1)O2 | · | · | · | 5 | · | ·
Cc1ccc(S(=O)(=O)/N=C2\C=C(NS(=O)(=O)c3ccccc3)C(=O)c3ccccc32)c(C)c1 | -25 | -19 | -4 | 4 | 26 | 21
CC(=O)/C=C/c1ccc2ccccc2n1 | -19 | 64* | 21 | · | 18 | -7
Cc1ccccc1OCC(O)CNC1CCC(NCC(O)COc2ccccc2C)CC1 (stereo not given) | -97 | -37 | -35 | 13 | 99* | 11
CC(=O)c1cccc(NC(=O)COC(=O)c2ccc(S(C)(=O)=O)c([N+](=O)[O-])c2)c1 | -5 | 64* | -48 | 36 | 5 | 45
CC(=O)N[C@H](Cc1c[nH]c2ccccc12)C(=O)O | 9 | -7 | 3 | 8 | -5 | 10
COc1cc(NC(=O)c2ccccc2)c(OC)cc1Cl | -12 | 11 | -10 | · | 8 | 6
COc1ccc2c3c([nH]c2c1)[C@H](CO)N(C(=O)c1ccccc1)CC31CN(S(=O)(=O)c2cccs2)C1 | · | · | · | 8 | · | ·
O=C(Nc1cccc(-c2ccc(N3CCOCC3)nn2)c1)c1ccccc1Cl | 107* | -26 | -7 | -62 | -109 | -61
COc1ccc(OC)c(/C=N/NC(=O)c2[nH]ncc2Br)c1 | · | 2 | · | 7 | · | -15
Cc1ccc2c(Cl)c(C(=O)Nc3ccc4c(c3)OCO4)sc2c1 | 99* | -23 | -13 | -52 | -92 | -24
CN1[C@@H]2c3ccc(-c4ccc(F)cc4)c(=O)n3C[C@@H]2[C@@H](CO)[C@@H]1C(=O)NCC1CC1 | · | · | · | -14 | · | ·
COc1ccc(NC(=O)COC(=O)c2c3c(nc4ccccc24)CCCC3)cc1Cl | 10 | 65* | 29 | · | -11 | 53*
O=C(O)CCCc1ccc2c(c1)CCc1ccccc1-2 | -85 | 56* | 24 | -21 | 88* | 27
C[C@H]1CN([C@@H](C)CO)S(=O)(=O)c2ccc(-c3cncnc3)cc2O[C@@H]1CN(C)C(=O)CN(C)C | · | · | · | -1 | · | ·
CCCCCCCCNc1ncnc2ccccc12 | -3 | 36 | -5 | · | 9 | 8
COC(=O)c1ccccc1NC1=C/C(=N\S(=O)(=O)c2ccc(C(=O)O)cc2)c2ccccc2C1=O | -89 | 94* | -14 | · | 90* | 43
O=C(Cc1ccncc1)N1CC(=O)N2[C@H](C1)[C@@H](c1ccc(C3=CCCC3)cc1)[C@@H]2CO | · | · | · | -1 | · | ·
CN(C)C(=O)[C@@H]1[C@@H](CO)[C@@H]2Cn3c(ccc(C4=CCCCC4)c3=O)[C@@H]2N1C(=O)c1ccccc1F | · | · | · | -16 | · | ·
CCCCOCCCNC(=S)Nc1ccc(S(=O)(=O)N2CCOCC2)cc1 | -1 | -3 | 8 | 13 | 0 | 17
CCS(=O)(=O)Nc1ccc2c(c1)C(=O)N(C)C[C@H](OC)[C@@H](C)CN(C)[C@H](C)CO2 | · | · | · | 0 | · | ·
COc1ccccc1NC(=O)CC(c1ccc(OC(C)C)cc1)c1ccccc1OC (stereo not given) | -11 | 4 | 54* | 12 | 8 | 7
CC(C)C#Cc1cnc2c(c1)C(=O)N([C@@H](C)CO)C[C@H](C)[C@@H](CN(C)C(=O)Cc1ccccn1)O2 | · | · | · | -5 | · | ·
SMILES | MITF act | TWEAK Fn14 block | LMP1 NFkB inh | LGR2 inh | TRPM1 prom inh | TROY signal inh
O=C(Nc1ccc(Cl)cc1)Nc1ccc(Cl)c(Cl)c1 | · | · | · | 2 | · | ·
Cc1ccccc1-c1ccc([C@@H]2[C@@H](CO)N3C(=O)CN(C(=O)Cc4ccccn4)C[C@H]23)cc1 | · | · | · | 1 | · | ·
CCOc1ccc(CN2CCN(Cc3ccsc3)C(CCO)C2)cc1CO (stereo not given) | -10 | 89* | 0 | 13 | 7 | 4
COc1cc(OC)cc(C2=Cc3ccc(OC)cc3C(CC(C)=O)N2c2ccc(C#CC3(O)CCCCC3)cc2)c1 (stereo not given) | · | 47 | · | -31 | · | 2
CC(C)NC(=O)N[C@H]1CC[C@H](CC(=O)NC2Cc3ccccc3C2)O[C@@H]1CO | · | · | · | -1 | · | ·
CCCc1nnc(SCc2ccc(OCC)cc2)n1N | -10 | -26 | 77* | · | 9 | 6
